Reference: PubChem BioAssay (EPA / NIEHS)
The source made the active and inactive calls. The calls were made as follows: active = hit-call score of the fitted dose curve at least 0.9, where 1 is the maximum; inactive = score below 0.9.

How the values were obtained:
Conditions in all cases: mRNA level, 48 h; actives raise or lower the signal
[1] = read-out: growth arrest and DNA damage 45 (GADD45G), GADD45G (gene 10912); experiment: LTEA_HepaRG_GADD45G: Life Technologies and Expression Analysis (LTEA) Assay for growth arrest and DNA damage 45 (GADD45G) using HepaRG (AID 2283499)
How it was run: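 Gain or loss of GADD45G mRNA, quantified by TaqMan qRT-PCR against three housekeeping genes, is fitted in both directions relative to 0.5% DMSO. Human HepaRG cultures receive test chemical for 48 h at up to 100 uM.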

[2] = read-out: Glutamate-cysteine ligase regulatory (GCLM), GCLM (gene 2730); experiment: LTEA_HepaRG_GCLM: Life Technologies and Expression Analysis (LTEA) Assay for Glutamate-cysteine ligase regulatory (GCLM) using HepaRG (AID 2283500)
How it was run: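 Human liver HepaRG cultures receive test chemicals for 48 hours at up to 100 uM in 0.5% DMSO. GCLM expression is measured by qRT-PCR and analysed for increases or decreases against vehicle.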

[3] = read-out: Glutathione S-transferase M3 (GSTM3), GSTM3 (gene 2947); experiment: LTEA_HepaRG_GSTM3: Life Technologies and Expression Analysis (LTEA) Assay for Glutathione S-transferase M3 (GSTM3) using HepaRG (AID 2283501)
How it was run: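 HepaRG, plated 48 h, then serum-free induction medium; test chemical 48 h, duplicate; 100 uM top, half-log x8, 0.5% DMSO. Read-out: GSTM3 mRNA (TaqMan qRT-PCR, Fluidigm array). Bidirectional fit vs DMSO.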

[4] = read-out: Heat shock 70 kDa protein 1 (HSPA1A), gene 3303; experiment: LTEA_HepaRG_HSPA1A: Life Technologies and Expression Analysis (LTEA) Assay for Heat shock 70 kDa protein 1 (HSPA1A) using HepaRG (AID 2283502)
How it was run: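 HSPA1A induction in human HepaRG liver cells is measured after 48 h of chemical treatment (100 uM maximum, 0.5% DMSO vehicle). Expression comes from qRT-PCR normalized to endogenous controls.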

[5] = read-out: Hypoxia-inducible factor 1-alpha (Homo sapiens) (UniProt Q16665); experiment: LTEA_HepaRG_HIF1A: Life Technologies and Expression Analysis (LTEA) Assay for Hypoxia-inducible factor 1 (HIF1A) Trancription factor using HepaRG (AID 2283503)
How it was run: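 HepaRG, 48 h exposure, 8-pt half-log series from 100 uM, 0.5% DMSO vehicle, duplicates. Readout: HIF1A transcript by qRT-PCR (Fluidigm array), housekeeping-normalised. Bidirectional curve fit vs DMSO baseline.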

HGF (gene 3082) = experiment: LTEA_HepaRG_HGF: Life Technologies and Expression Analysis (LTEA) Assay for Hepatocyte Growth Facto (HGF) using HepaRG (AID 2283505)
How it was run: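 Read-out is HGF transcript level by qRT-PCR, normalized to three housekeeping genes, fitted bidirectionally against 0.5% DMSO vehicle. Human HepaRG cells received test chemicals for 48 h at up to 100 uM.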

[6] = read-out: Insulin Like Growth Factor 1 (IGF1), IGF1 (gene 3479); experiment: LTEA_HepaRG_IGF1: Life Technologies and Expression Analysis (LTEA) Assay for Insulin Like Growth Factor 1 (IGF1) using HepaRG (AID 2283506)
How it was run: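 Using human HepaRG liver cells, IGF1 transcript induction or suppression is measured 48 h after dosing across eight concentrations capped at 100 uM. Values derive from bidirectional concentration-response fitting with DMSO as baseline.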

[7] = read-out: Intercellular Adhesion Molecule 1 (ICAM1), ICAM1 (gene 3383); experiment: LTEA_HepaRG_ICAM1: Life Technologies and Expression Analysis (LTEA) Assay for Intercellular Adhesion Molecule 1 (ICAM1) using HepaRG (AID 2283507)
How it was run: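 Readout is qRT-PCR mRNA level, normalized to three housekeeping genes and fitted bidirectionally against 0.5% DMSO vehicle. Human HepaRG cultures received compound for 48 h, top concentration 100 uM with half-log dilutions.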

[8] = read-out: Insulin-like growth factor-binding protein 1 (IGFBP1), IGFBP1 (gene 3484); experiment: LTEA_HepaRG_IGFBP1: Life Technologies and Expression Analysis (LTEA) Assay for Insulin-like growth factor-binding protein 1 (IGFBP1) using HepaRG (AID 2283508)
How it was run: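 Thawed HepaRG cells are plated for 48 h, switched to serum-free induction medium, then dosed in duplicate for another 48 h (100 uM top, half-log steps). Lysates in RLT go to qRT-PCR, and gain or loss of signal is fitted relative to vehicle.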

[9] = read-out: Interleukin 6 (IL6), IL6 (gene 3569); experiment: LTEA_HepaRG_IL6: Life Technologies and Expression Analysis (LTEA) Assay for Interleukin 6 (IL6) using HepaRG (AID 2283509)
How it was run: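 Differentiated human HepaRG cells, plated 48 h then switched to serum-free induction medium, were exposed in duplicate for 48 h to eight half-log concentrations up to 100 uM in 0.5% DMSO. IL6 mRNA measured by qRT-PCR, normalized to ACTB/GAPDH/POLR2A.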

[10] = read-out: Interleukin 6 Receptor (IL6R), IL6R (gene 3570); experiment: LTEA_HepaRG_IL6R: Life Technologies and Expression Analysis (LTEA) Assay for Interleukin 6 Receptor (IL6R) using HepaRG (AID 2283510);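 as to AC50: TaqMan qRT-PCR signal normalized to ACTB GAPDH and POLR2A housekeeping genes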
How it was run: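 Concentration-response in human liver HepaRG cells: eight concentrations from 100 uM downward by half-logs, 48 h exposure, 0.5% DMSO vehicle. IL6R mRNA change measured by qRT-PCR and fitted in both directions relative to vehicle.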

[11] = read-out: Potassium channel subfamily K member 1 (KCNK1), KCNK1 (gene 3775); experiment: LTEA_HepaRG_KCNK1: Life Technologies and Expression Analysis (LTEA) Assay for Potassium channel subfamily K member 1 (KCNK1) using HepaRG (AID 2283511)
How it was run: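 Differentiated human HepaRG cells in serum-free induction medium were exposed in duplicate for 48 h to 8 half-log concentrations up to 100 uM in 0.5% DMSO. KCNK1 mRNA was measured by TaqMan qRT-PCR, normalized to ACTB, GAPDH and POLR2A, and fitted bidirectionally versus DMSO.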

[12] = read-out: Keratin 19 (KRT19), KRT19 (gene 3880); experiment: LTEA_HepaRG_KRT19: Life Technologies and Expression Analysis (LTEA) Assay for Keratin 19 (KRT19) using HepaRG (AID 2283512)
How it was run: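 KRT19 transcript levels, measured by Fluidigm qRT-PCR against three housekeeping genes, are fitted for gain or loss of signal relative to DMSO. Human HepaRG cells receive test chemicals (top 100 uM, half-log steps, 0.5% DMSO) for 48 hours.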

[13] = read-out: JUN Transcription Factor, JUN (gene 3725); experiment: LTEA_HepaRG_JUN: Life Technologies and Expression Analysis (LTEA) Assay for JUN Transcription Factor using HepaRG (AID 2283513)
How it was run: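 Human HepaRG liver cells receive test chemicals in 0.5% DMSO for 48 h across an eight-point range topping at 100 uM. Expression changes in JUN are scored in both directions against the DMSO vehicle.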

[14] = read-out: Lipase C (LIPC), LIPC (gene 3990); experiment: LTEA_HepaRG_LIPC: Life Technologies and Expression Analysis (LTEA) Assay for Lipase C (LIPC) using HepaRG (AID 2283514)
How it was run: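 Differentiated human HepaRG cells in serum-free induction medium were exposed in duplicate for 48 h to eight concentrations (top 100 uM, half-log steps, 0.5% DMSO). LIPC mRNA was quantified by TaqMan qRT-PCR, normalized to ACTB, GAPDH and POLR2A, with bidirectional fitting versus DMSO.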

[15] = read-out: Lipoprotein lipase (LPL), LPL (gene 4023); experiment: LTEA_HepaRG_LPL: Life Technologies and Expression Analysis (LTEA) Assay for Lipoprotein lipase (LPL) using HepaRG (AID 2283515)
How it was run: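 Differentiated human HepaRG cells in serum-free induction medium were exposed in duplicate for 48 h to eight half-log concentrations (top 100 uM) in 0.5% DMSO. LPL mRNA was quantified by TaqMan qRT-PCR, normalized to ACTB, GAPDH and POLR2A.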

[16] = read-out: MicroRNA 122 (MIR122), gene 406906; experiment: LTEA_HepaRG_MIR122: Life Technologies and Expression Analysis (LTEA) Assay for MicroRNA 122 (MIR122) using HepaRG (AID 2283516); also: the transcript read is the microRNA miR-122
How it was run: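 HepaRG, 48 h exposure, 8-pt half-log from 100 uM, 0.5% DMSO; TaqMan qRT-PCR; bidirectional fit vs DMSO.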

[17] = read-out: 3-Hydroxy-3-Methylglutaryl-CoA Synthase 2 (HMGCS2), HMGCS2 (gene 3158); experiment: LTEA_HepaRG_HMGCS2: Life Technologies and Expression Analysis (LTEA) Assay for 3-Hydroxy-3-Methylglutaryl-CoA Synthase 2 (HMGCS2) using HepaRG (AID 2283504)
How it was run: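 HepaRG, plated 48 h then switched to serum-free induction media; cmpd 8-pt, max 100 uM, 1/2-log, 0.5% DMSO, n=2, 48 h. HMGCS2 mRNA by Fluidigm TaqMan qRT-PCR, ACTB/GAPDH/POLR2A norm; bidirectional fit vs DMSO.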

[18] = read-out: matrix metalloproteinase-10 (MMP10), MMP10 (gene 4319); experiment: LTEA_HepaRG_MMP10: Life Technologies and Expression Analysis (LTEA) Assay for matrix metalloproteinase-10 (MMP10) using HepaRG (AID 2283517)
How it was run: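 HepaRG, collagen I, ~100,000 cells/well; serum-free induction medium; 48 h exposure, duplicate, 8-pt half-log to 100 uM, 0.5% DMSO. Readout: TaqMan qRT-PCR, normalized to ACTB/GAPDH/POLR2A; bidirectional fit vs DMSO.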

Measured: AC50

Sequence of Hypoxia-inducible factor 1-alpha (Homo sapiens) (Q16665 whole entry, looked up): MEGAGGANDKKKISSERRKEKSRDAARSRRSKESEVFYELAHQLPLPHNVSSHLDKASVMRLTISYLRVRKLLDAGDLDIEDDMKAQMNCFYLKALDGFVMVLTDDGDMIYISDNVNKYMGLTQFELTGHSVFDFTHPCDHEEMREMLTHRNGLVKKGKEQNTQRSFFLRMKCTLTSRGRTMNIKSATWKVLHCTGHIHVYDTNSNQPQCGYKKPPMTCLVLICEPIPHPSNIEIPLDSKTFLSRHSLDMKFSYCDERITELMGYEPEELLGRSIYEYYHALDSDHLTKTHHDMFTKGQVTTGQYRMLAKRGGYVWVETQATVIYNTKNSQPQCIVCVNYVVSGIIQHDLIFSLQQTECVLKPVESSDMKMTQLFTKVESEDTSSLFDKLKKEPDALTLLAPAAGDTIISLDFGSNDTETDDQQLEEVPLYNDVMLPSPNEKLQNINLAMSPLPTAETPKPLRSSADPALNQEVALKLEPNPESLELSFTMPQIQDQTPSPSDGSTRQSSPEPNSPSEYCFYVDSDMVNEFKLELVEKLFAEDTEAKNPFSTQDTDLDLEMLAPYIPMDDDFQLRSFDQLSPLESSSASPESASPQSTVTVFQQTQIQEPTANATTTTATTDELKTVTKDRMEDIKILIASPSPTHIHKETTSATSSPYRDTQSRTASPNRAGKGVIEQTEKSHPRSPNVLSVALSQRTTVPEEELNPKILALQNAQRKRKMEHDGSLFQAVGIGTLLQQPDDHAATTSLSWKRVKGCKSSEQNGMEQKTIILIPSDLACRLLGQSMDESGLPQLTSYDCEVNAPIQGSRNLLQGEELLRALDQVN

O=[N+]([O-])C(CO)(CO)CO
not listed: [17] | [18]
inactive: all other assays above

NS(=O)(=O)c1cc2c(cc1Cl)NCNS2(=O)=O
not listed: [5] | [13] | [18]
inactive: all other assays above

CC1=C(/C=C/C(C)=C/C=C/C(C)=C/CO)C(C)(C)CCC1
active: [4] 68.4 µM
not listed: [6] | [13] | [17] | [18]
inactive: all other assays above

COc1cc(C=O)ccc1O
not listed: [4] | [6] | [13] | [17] | [18]
inactive: all other assays above

CC1(C)NC(=O)NC1=O
not listed: [6] | [16] | [17]
inactive: all other assays above

CC(C)(C)c1cc(O)c(C(C)(C)C)cc1O
active: [3] 50 µM | [5] 78.5 µM | [17] 78.2 µM | [6] 82.4 µM | [7] 50 µM | [8] 50 µM | [9] 75.7 µM | [10] 77.6 µM | [12] 77.4 µM | [14] 79.7 µM | [18] 93.6 µM
inactive: [1] | [2] | HGF (gene 3082) | [11] | [13] | [15]

Cc1ccccc1Cl
not listed: [4] | [6] | [16] | [17]
inactive: all other assays above
